Experimental findings from PubChem BioAssay (NCATS) are described below.

Results filed as inconclusive are left out. A number with no mark means an inactive call. Calls of active or inactive are those of the source. Calls follow the shape of the dose curve; as a rule, active = well fitted curve in the direction sought with a large enough effect; inconclusive = small, poorly fitted or top-dose-only effect, or another doubt; inactive = no such curve, though single readings can be large; an effect the other way counts as inactive or inconclusive.

For test [1], the target named is Rap guanine nucleotide exchange factor 3 (Homo sapiens) (UniProt O95398). Description: Confirmatory qHTS for agonist of cAMP-regulated guanine nucleotide exchange factor 3 (EPAC1) (AID 1645881;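 also: EPAC1 catalysed release of BODIPY-GDP from Rap1B seen as fluorescence loss; 100% = effect of cAMP agonist control; nearly all actives have a fitted effect of over 75% in size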). (In general: In qHTS, concentration-response curves come from the screen itself.)
Test [2] addresses Rap guanine nucleotide exchange factor 4 (Homo sapiens) (UniProt Q8WZA2). Description: Confirmatory qHTS for agonist of cAMP-regulated guanine nucleotide exchange factor 4 (EPAC2) (AID 1645884).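 Also: nucleotide exchange releases bodipy-GDP from Rap1 and this lowers its fluorescence; % is scaled to controls: 0 for no effect and ±100 for the full control effect; nearly all actives have a fitted effect of over 65% in size.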
For test [3] the target is unchanged. As to the kind of experiment: Confirmatory qHTS for antagonist of cAMP-regulated guanine nucleotide exchange factor 4 (EPAC2) (AID 1645885). Also: nearly all actives have a fitted effect of over 25% in size. Also: potency is read from the fitted curve at half-maximal effect. As to activity change, negative = inhibition: % is scaled to controls: 0 for no effect and ±100 for the full control effect.
For test [4], the target named is Rap guanine nucleotide exchange factor 3 (Homo sapiens) (UniProt O95398). As to the kind of experiment: Counterscreen qHTS for antagonist of cAMP-regulated guanine nucleotide exchange factor 3 (EPAC1) (AID 1645888).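 Also: fluorescence loss as bound BODIPY-GDP is released from Rap1B; % of control where 0% means no effect.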 A digest of the protocol:
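Measured: fluorescence of BODIPY-GDP bound to Rap1B, which falls as exchange proceeds. Conditions include 50 uM competing GDP, 5 and 30 min reads, and a later cAMP challenge for antagonist detection.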
In general terms: A counterscreen serves to expose hits that act by an unwanted route or on another target.

Chain of Rap guanine nucleotide exchange factor 4 (Homo sapiens) (Q8WZA2 whole entry, looked up): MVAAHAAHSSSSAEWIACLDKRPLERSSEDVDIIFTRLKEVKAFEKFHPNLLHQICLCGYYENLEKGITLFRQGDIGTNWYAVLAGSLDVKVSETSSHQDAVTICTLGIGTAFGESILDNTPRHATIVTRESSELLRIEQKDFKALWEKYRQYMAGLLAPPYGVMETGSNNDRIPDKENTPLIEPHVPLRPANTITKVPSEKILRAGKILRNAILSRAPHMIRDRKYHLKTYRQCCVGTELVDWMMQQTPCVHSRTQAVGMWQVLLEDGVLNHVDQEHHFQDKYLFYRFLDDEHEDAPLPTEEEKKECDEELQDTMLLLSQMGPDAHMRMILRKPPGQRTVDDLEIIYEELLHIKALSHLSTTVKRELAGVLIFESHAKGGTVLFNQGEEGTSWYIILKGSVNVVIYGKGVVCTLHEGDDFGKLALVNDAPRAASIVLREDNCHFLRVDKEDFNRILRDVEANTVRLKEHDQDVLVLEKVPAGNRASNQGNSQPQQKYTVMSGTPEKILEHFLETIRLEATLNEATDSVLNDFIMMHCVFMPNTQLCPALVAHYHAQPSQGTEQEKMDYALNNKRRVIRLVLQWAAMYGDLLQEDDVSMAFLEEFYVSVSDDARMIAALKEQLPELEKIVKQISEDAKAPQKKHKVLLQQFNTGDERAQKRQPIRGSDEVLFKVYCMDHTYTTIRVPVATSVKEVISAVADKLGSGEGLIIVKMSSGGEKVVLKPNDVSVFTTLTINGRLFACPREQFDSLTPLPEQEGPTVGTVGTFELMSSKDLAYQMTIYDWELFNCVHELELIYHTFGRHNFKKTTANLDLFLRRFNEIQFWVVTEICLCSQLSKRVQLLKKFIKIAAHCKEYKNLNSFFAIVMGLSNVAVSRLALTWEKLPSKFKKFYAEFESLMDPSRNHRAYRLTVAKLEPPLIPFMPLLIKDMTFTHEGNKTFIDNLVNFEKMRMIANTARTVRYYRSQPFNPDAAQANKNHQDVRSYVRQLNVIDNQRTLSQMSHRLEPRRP
Chain of Rap guanine nucleotide exchange factor 3 (Homo sapiens) (O95398 whole entry, looked up): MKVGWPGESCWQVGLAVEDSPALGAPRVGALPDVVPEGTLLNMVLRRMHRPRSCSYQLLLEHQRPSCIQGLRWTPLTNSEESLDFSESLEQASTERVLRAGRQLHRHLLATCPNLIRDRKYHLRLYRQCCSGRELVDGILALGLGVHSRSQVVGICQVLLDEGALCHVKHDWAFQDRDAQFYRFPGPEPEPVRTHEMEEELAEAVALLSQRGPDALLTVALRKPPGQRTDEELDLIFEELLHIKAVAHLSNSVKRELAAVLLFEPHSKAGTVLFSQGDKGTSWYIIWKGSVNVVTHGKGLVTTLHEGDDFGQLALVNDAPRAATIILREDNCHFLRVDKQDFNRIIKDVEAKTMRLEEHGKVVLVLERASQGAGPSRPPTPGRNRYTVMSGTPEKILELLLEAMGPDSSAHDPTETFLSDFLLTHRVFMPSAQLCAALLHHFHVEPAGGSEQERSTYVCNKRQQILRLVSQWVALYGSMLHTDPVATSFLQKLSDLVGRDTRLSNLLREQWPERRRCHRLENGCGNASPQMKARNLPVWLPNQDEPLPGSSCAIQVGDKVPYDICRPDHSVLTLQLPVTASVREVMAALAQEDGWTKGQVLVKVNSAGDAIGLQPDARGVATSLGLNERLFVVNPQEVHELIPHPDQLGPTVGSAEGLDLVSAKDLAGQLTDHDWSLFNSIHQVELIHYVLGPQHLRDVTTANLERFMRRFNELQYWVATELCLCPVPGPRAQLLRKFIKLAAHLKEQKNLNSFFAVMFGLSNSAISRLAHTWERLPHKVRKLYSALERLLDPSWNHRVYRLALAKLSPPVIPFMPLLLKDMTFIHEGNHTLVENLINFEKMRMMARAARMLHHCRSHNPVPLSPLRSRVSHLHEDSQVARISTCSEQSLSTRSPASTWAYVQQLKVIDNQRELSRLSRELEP

Take `O=C(/C=C/c1ccco1)Nc1cccc2cccnc12`: the Potency entry in test [1] and in test [3] was “inactive” each time. Also, the activation in test [2] is 3.39% [at 17.1 µM, percent relative to cAMP agonist control]. In addition, in test [4], the activity change, negative = inhibition is 21.3% [at 30.8 µM].

Consider `COc1cc2c(cc1OC)C(COc1cc(C)cc(C)c1)N(C(C)=O)CC2` (centres undefined), for which the Potency result in test [1] and in test [3] was “inactive” in each case. The activation in test [2] is -1.36% [at 17.1 µM, percent relative to cAMP agonist control]. Also, the activity change, negative = inhibition in test [4] is -10.1% [at 30.8 µM].

`O=C(N/N=C/c1ccc(Sc2ccccn2)o1)c1cc2ccccc2cc1O`: the Potency entry in test [1], in test [2], in test [3] and in test [4] was “inactive” each time.

Take `COc1ccc(NC(=O)CN(C)C(=O)c2cc(-c3ccco3)nc3ccccc23)cc1`: the Potency entry in test [1], in test [2], in test [3] and in test [4] was “inactive” throughout.

For `COc1ccc(Oc2cn[nH]c2-c2ccc(OC)cc2O)cc1`, the Potency result in test [1] and in test [3] was “inactive” each time. The activation in test [2] was 9.65% [at 17.1 µM, percent relative to cAMP agonist control]. In addition, the activity change, negative = inhibition in test [4] was -4.7% [at 30.8 µM].

Consider `O=C1C=C(Nc2cccc3cccnc23)c2ccccc2C1=O`, for which the Potency result in test [1], in test [2], in test [3] and in test [4] was “inactive” throughout.

Turning to `N#C/C(=C/C1=C(N2CCOCC2)C(=C/c2cccc([N+](=O)[O-])c2)/CC1)C(=O)Nc1ccccc1F`, the Potency result in test [1] and in test [3] was “inactive” in each case. Also, the activation in test [2] was 1.67% [at 17.1 µM, percent relative to cAMP agonist control]. The activity change, negative = inhibition in test [4] was -3.26% [at 30.8 µM].

In the case of `C=CCN1C(=O)[C@@H]2Cc3c([nH]c4ccccc34)C(c3ccc(O)cc3)N2C1=S` (some centres undefined), the Potency result in test [1], in test [2], in test [3] and in test [4] was “inactive” throughout.

Turning to `CCCN1CCN(c2ncnc3sc(C(=O)Nc4ccc(OC(F)(F)F)cc4)c(C)c23)CC1`, the Potency result in test [1], in test [2], in test [3] and in test [4] was “inactive” in each case.

Turning to `Cc1nc(-c2ccc(Cl)cc2)sc1CCNC(=O)c1cccs1`, the Potency entry in test [1], in test [2], in test [3] and in test [4] was “inactive” in each case.

With `CCOC(=O)C(C)n1nc(-c2ccccc2)c2ccccc2c1=O` (centres undefined), the Potency result in test [1], in test [2], in test [3] and in test [4] was “inactive” in each case.

Regarding `COCOCCn1cc(CN2CCS(=O)(=O)N(Cc3ccc(-c4ccccc4)cc3)C(CC(C)C)C2=O)nn1` (centres undefined), the Potency result in test [1] was “inactive”. Also, in test [2], the activation is 4.12% [at 17.1 µM, percent relative to cAMP agonist control]. Also, the Potency in test [3] is 3.01 µM (active). For the same compound, the activity change, negative = inhibition in test [4] is -6.67% [at 30.8 µM].

Regarding `Cc1ccc2[nH]cc(C(c3ccccc3)c3ccc(Cl)s3)c2c1` (centres undefined), the Potency entry in test [1], in test [2], in test [3] and in test [4] was “inactive” throughout.

With `Cc1cc(O)cc(C)c1NS(=O)(=O)c1ccc2ccccc2c1`, the Potency result in test [1], in test [2], in test [3] and in test [4] was “inactive” throughout.

For the compound `COC(=O)C1(C)CC1(c1ccccc1)c1ccccc1` (centres undefined), the Potency entry in test [1] and in test [3] was “inactive” throughout. The activation in test [2] was 12.4% [at 17.1 µM, percent relative to cAMP agonist control]. Further, the activity change, negative = inhibition in test [4] was 1.55% [at 30.8 µM].

With `COC(=O)[C@]12CCCCC=C1N(CCC1=CCCCC1)C(=O)[C@H](CC(=O)NCc1cccc(C(F)(F)F)c1)C2`, the Potency result in test [1] and in test [3] was “inactive” each time. Besides, the activation in test [2] was 0% [at 17.1 µM, percent relative to cAMP agonist control]. Moreover, the activity change, negative = inhibition in test [4] was -9.47% [at 30.8 µM].

Consider `Cc1ccc(OCC(=O)Nc2ccc(C)c(S(=O)(=O)N3CCCCCC3)c2)c([N+](=O)[O-])n1`, for which the Potency result in test [1], in test [2], in test [3] and in test [4] was “inactive” each time.

For the compound `O=C1CSC(c2cccc(Cl)c2Cl)N1c1ccccn1` (centres undefined), the Potency result in test [1] and in test [3] was “inactive” throughout. Moreover, the activation in test [2] was 6.45% [at 17.1 µM, percent relative to cAMP agonist control]. Besides, the activity change, negative = inhibition in test [4] was -6.53% [at 30.8 µM].

On to `Oc1ccc(Cc2ccc(Cl)cc2)c(O)c1`, for which the Potency result in test [1] and in test [3] was “inactive” each time. In test [2], the activation is 7.91% [at 17.1 µM, percent relative to cAMP agonist control]. The activity change, negative = inhibition in test [4] is -18.2% [at 30.8 µM].

As to `Oc1cccc(C=Nc2cccc3ccccc23)c1O`, the Potency entry in test [1], in test [2], in test [3] and in test [4] was “inactive” each time.

`COc1cccc(/C=C2\SC(=S)NC2=O)c1OS(=O)(=O)c1ccc(NC(C)=O)cc1`: the Potency entry in test [1] and in test [3] was “inactive” in each case. Also, the activation in test [2] was 5.66% [at 17.1 µM, percent relative to cAMP agonist control]. In test [4], the activity change, negative = inhibition is -18.9% [at 30.8 µM].

On to `CC(C)(C)C(C(=O)n1cccc1C#N)c1ccccc1` (centres undefined), for which the Potency result in test [1] and in test [3] was “inactive” each time. Besides, in test [2], the activation is 5.44% [at 17.1 µM, percent relative to cAMP agonist control]. In test [4], the activity change, negative = inhibition was 3.86% [at 30.8 µM].

As to `COc1ccc(CN(C(=O)c2cccs2)c2nccs2)cc1OC`, the Potency entry in test [1], in test [2], in test [3] and in test [4] was “inactive” in each case.

Turning to `O=C(O)c1ccc(N/N=C/c2ccc(-c3ccccc3Cl)o2)cc1`, the Potency result in test [1] and in test [3] was “inactive” in each case. Further, the activation in test [2] was 7.2% [at 17.1 µM, percent relative to cAMP agonist control]. The activity change, negative = inhibition in test [4] was 1.4% [at 30.8 µM].

In the case of `Cc1ccc(-c2nc3ccc(Br)cn3c2Cc2ccccc2)cc1`, the Potency entry in test [1], in test [2], in test [3] and in test [4] was “inactive” in each case.

Consider `COc1ccc(/C=N/NC(=O)c2[nH]c3ccc(Br)cc3c2-c2ccccc2)c(C(=O)O)c1OC`, for which the Potency entry in test [1] and in test [3] was “inactive” throughout. Also, the activation in test [2] was 2.8% [at 17.1 µM, percent relative to cAMP agonist control]. The activity change, negative = inhibition in test [4] is 0.744% [at 30.8 µM].
